In PubChem BioAssay AID1159580 (chemical genetic matrix, 2015):
The campaign covered roughly 5,500 compounds. About 2,000 (36%) were called active. About 18% were inconclusive and are not listed. No stated cut-off is given here; in the data, active means normalized growth mostly below about 0.91 (no sharp cut-off); inconclusive means no clear call, values can overlap the other calls; inactive means mostly above about 0.92. Some of the results follow.

Experiment: chemical genetic growth profiling, strain panel (AID 1159580);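 further: tested at 20 µM; growth read once vehicle control cultures reached saturation at 30 °C; 1 = growth at the plate median or of vehicle wells; lower values mean less growth of the strain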
Details: growth OD

Measured: normalized growth

CC[C@@H]1[C@@H](O)N2C3C[C@H]1C1C(O)[C@]4(C[C@@H]12)c1ccccc1N(C)[C@@H]34 (some centres not stated)
inactive: S. cerevisiae deletion strains, locus YJR075W, strain HOC1, active compounds read low 0.986 | S. cerevisiae deletion strains, locus YKL009W, strain mrt4, active compounds read low 1.02 | S. cerevisiae deletion strains, locus YKL068W, active compounds read low 0.987 | S. cerevisiae deletion strains, locus YKL085W, strain MDH1 (second series), active compounds read low 0.997 | S. cerevisiae deletion strains, locus YKL085W, strain MDH1, active compounds read low 0.997 | S. cerevisiae deletion strains, locus YKL160W, strain elf1, active compounds read low 1 | S. cerevisiae deletion strains, locus YKL190W, strain CNB1, active compounds read low 0.989 | S. cerevisiae deletion strains, locus YKR001C, strain vps1, active compounds read low 0.965 | S. cerevisiae deletion strains, locus YKR026C, strain gcn3, active compounds read low 1.02 | S. cerevisiae deletion strains, locus YKR091W, strain srl3, active compounds read low 1.03 | S. cerevisiae deletion strains, locus YLL001W, strain dnm1, active compounds read low 1.02 | S. cerevisiae deletion strains, locus YLL026W, active compounds read low 1 | S. cerevisiae deletion strains, locus YLL041C, strain sdh2, active compounds read low 1.05 | S. cerevisiae deletion strains, locus YLR027C, strain aat2, active compounds read low 1.02 | S. cerevisiae deletion strains, locus YLR039C, strain RIC1, active compounds read low 0.985 | S. cerevisiae deletion strains, locus YLR058C, strain SHM2, active compounds read low 0.992 | S. cerevisiae deletion strains, locus YLR102C, strain apc9, active compounds read low 0.973 | S. cerevisiae deletion strains, locus YLR113W, strain HOG1, active compounds read low 0.996 | S. cerevisiae deletion strains, locus YLR221C, strain rsa3, active compounds read low 1.01 | S. cerevisiae deletion strains, locus YLR258W, strain gsy2, active compounds read low 1.03 | S. cerevisiae deletion strains, locus YLR262C, strain YPT6 (second series), active compounds read low 1.01 | S. cerevisiae deletion strains, locus YLR262C, strain YPT6, active compounds read low 0.984 | S. cerevisiae deletion strains, locus YLR268W, strain sec22, active compounds read low 0.935 | S. cerevisiae deletion strains, locus YLR320W, strain mms22, active compounds read low 1.01 | S. cerevisiae deletion strains, locus YLR330W, strain CHS5, active compounds read low 0.994 | S. cerevisiae deletion strains, locus YLR342W, strain FKS1 (second series), active compounds read low 1.01 | S. cerevisiae deletion strains, locus YLR342W, strain FKS1, active compounds read low 1.01 | S. cerevisiae deletion strains, locus YLR357W, strain rsc2, active compounds read low 1.09 | S. cerevisiae deletion strains, locus YLR370C, strain arc18, active compounds read low 1.03 | S. cerevisiae deletion strains, locus YLR371W, strain rom2, active compounds read low 0.975 | S. cerevisiae deletion strains, locus YLR384C, strain iki3, active compounds read low 1.03 | S. cerevisiae deletion strains, locus YLR418C, strain cdc73, active compounds read low 0.961 | S. cerevisiae deletion strains, locus YML016C, strain PPZ1, active compounds read low 0.992 | S. cerevisiae deletion strains, locus YML032C, strain rad52, active compounds read low 0.954 | S. cerevisiae deletion strains, locus YML120C, strain ndi1, active compounds read low 1.02 | S. cerevisiae deletion strains, locus YML124C, strain tub3, active compounds read low 0.982 | S. cerevisiae deletion strains, locus YMR058W, strain fet3, active compounds read low 1.01 | S. cerevisiae deletion strains, locus YMR078C, strain ctf18, active compounds read low 0.958 | S. cerevisiae deletion strains, locus YMR125W, strain sto1, active compounds read low 1.06 | S. cerevisiae deletion strains, locus YMR129W, active compounds read low 1.01 | S. cerevisiae deletion strains, locus YMR205C, strain PFK2, active compounds read low 1.03 | S. cerevisiae deletion strains, locus YMR223W, strain ubp8, active compounds read low 0.996 | S. cerevisiae deletion strains, locus YMR231W, strain pep5, active compounds read low 1.03 | S. cerevisiae deletion strains, locus YMR263W, strain SAP30, active compounds read low 1 | S. cerevisiae deletion strains, locus YMR307W, strain GAS1, active compounds read low 0.974 | S. cerevisiae deletion strains, locus YNL067W, strain RPL9B, active compounds read low 0.981 | S. cerevisiae deletion strains, locus YNL071W, strain lat1, active compounds read low 1.03 | S. cerevisiae deletion strains, locus YNL128W, strain TEP1, active compounds read low 0.991 | S. cerevisiae deletion strains, locus YNL153C, strain GIM3, active compounds read low 0.992 | S. cerevisiae deletion strains, locus YNL183C, strain NPR1, active compounds read low 0.917 | S. cerevisiae deletion strains, locus YNL209W, strain ssb2, active compounds read low 1.04 | S. cerevisiae deletion strains, locus YNL233W, strain BNI4, active compounds read low 0.977 | S. cerevisiae deletion strains, locus YNL248C, strain rpa49, active compounds read low 1.01 | S. cerevisiae deletion strains, locus YNL250W, strain rad50, active compounds read low 0.981 | S. cerevisiae deletion strains, locus YNL271C, strain bni1, active compounds read low 0.973 | S. cerevisiae deletion strains, locus YNL298W, strain CLA4, active compounds read low 0.968 | S. cerevisiae deletion strains, locus YNL307C, strain MCK1, active compounds read low 0.99 | S. cerevisiae deletion strains, locus YNL322C, strain KRE1 (second series), active compounds read low 1.05 | S. cerevisiae deletion strains, locus YNL322C, strain KRE1, active compounds read low 0.998 | S. cerevisiae deletion strains, locus YNR049C, strain mso1, active compounds read low 1.03 | S. cerevisiae deletion strains, locus YNR052C, strain pop2, active compounds read low 0.982 | S. cerevisiae deletion strains, locus YOL006C, strain TOP1, active compounds read low 0.921 | S. cerevisiae deletion strains, locus YOL012C, strain htz1 0.945 | S. cerevisiae deletion strains, locus YOL147C, strain pex11, active compounds read low 0.974 | S. cerevisiae deletion strains, locus YOR001W, strain rrp6, active compounds read low 1.02 | S. cerevisiae deletion strains, locus YOR061W, strain CKA2, active compounds read low 0.97 | S. cerevisiae deletion strains, locus YOR069W, strain VPS5, active compounds read low 0.995 | S. cerevisiae deletion strains, locus YOR070C, strain gyp1, active compounds read low 1.03 | S. cerevisiae deletion strains, locus YOR080W, strain dia2, active compounds read low 1.04 | S. cerevisiae deletion strains, locus YOR083W, strain WHI5, active compounds read low 0.979 | S. cerevisiae deletion strains, locus YOR106W, strain vam3, active compounds read low 1.04 | S. cerevisiae deletion strains, locus YOR136W, strain idh2, active compounds read low 0.98 | S. cerevisiae deletion strains, locus YOR144C, strain elg1, active compounds read low 0.962 | S. cerevisiae deletion strains, locus YOR184W, strain ser1, active compounds read low 0.97 | S. cerevisiae deletion strains, locus YOR231W, strain MKK1, active compounds read low 1.01 | S. cerevisiae deletion strains, locus YOR265W, strain rbl2, active compounds read low 1.03 | S. cerevisiae deletion strains, locus YOR270C, strain vph1, active compounds read low 1.14 | S. cerevisiae deletion strains, locus YOR290C, strain snf2, active compounds read low 1.02 | S. cerevisiae deletion strains, locus YOR316C, strain cot1, active compounds read low 0.975 | S. cerevisiae deletion strains, locus YPL051W, strain arl3, active compounds read low 1.02 | S. cerevisiae deletion strains, locus YPL055C, strain LGE1, active compounds read low 1 | S. cerevisiae deletion strains, locus YPL078C, strain atp4, active compounds read low 1.03 | S. cerevisiae deletion strains, locus YPL106C, strain sse1, active compounds read low 1.06 | S. cerevisiae deletion strains, locus YPL240C, strain hsp82, active compounds read low 1.02 | S. cerevisiae deletion strains, locus YPL241C, strain CIN2, active compounds read low 0.994 | S. cerevisiae deletion strains, locus YPL256C, strain CLN2, active compounds read low 0.982 | S. cerevisiae deletion strains, locus YPR119W, strain clb2, active compounds read low 0.972 | S. cerevisiae deletion strains, locus YPR141C, strain kar3, active compounds read low 0.979 | S. cerevisiae deletion strains, locus YPR163C, strain tif3, active compounds read low 0.966 | S. cerevisiae deletion strains, locus YPR167C, strain met16, active compounds read low 0.976 | S. cerevisiae deletion strains, strain wtn01, active compounds read low 0.963 | S. cerevisiae strains, strain wild type, active compounds read low 0.994
